Assay results reported in paper PMC13494018.
Values without a mark were called inactive. How the calls were made is not given here.

B1: design_618_d4ffd631-0ea2-432e-ba0f-bd3d6297b2a0_165_dldesign_0_cycle1_af2pred (protein)
chain: AAAAAKVAVAAAKSMIKQAKKFLEEGEKSGDLKLVESAKKLAEQAKNLAKFAIANPATKEEGEKLEKEAEEVKKKAEEAEKKIK
B2: design_618_d4ffd631-0ea2-432e-ba0f-bd3d6297b2a0_719_dldesign_0_cycle1_af2pred (protein)
chain: AAALAEVQEKALEAAKKASELAREARKAGDEEKAKKFEELMNTLMSAAGAAAQDLEAAKEKIDKAIKEIEELAKN
B3: design_617_b3fadc1d-0db4-4da8-8433-818493aa2ab2_1785_dldesign_0_cycle1_af2pred (protein)
chain: EAEEYYKKGKEYSAKGDELYKAGKYEEAIKYYQKAANYYSKASILLTKAGGDQEKIDEANANLAKALENLEKASRALREAREKEEK
B4: design_618_d4ffd631-0ea2-432e-ba0f-bd3d6297b2a0_400_dldesign_0_cycle1_af2pred (protein)
chain: SSSLIDRLTGIALKGLSIAQGVLDKVEAGEATPEEIEEGIKAAEESEKAAKELSKLLAAQPAASEYYKKLAERAKEYKEKLKKALA
B5: design_618_d4ffd631-0ea2-432e-ba0f-bd3d6297b2a0_1177_dldesign_0_cycle1_af2pred (protein)
chain: AQATLASAQALTNAAETALKTSPEYAPLALQLAQQGIELAKQAAKEGAKEDPATAKEAKEVQKKAEEVAKQAQKILA
B6: design_618_d4ffd631-0ea2-432e-ba0f-bd3d6297b2a0_140_dldesign_0_cycle1_af2pred (protein)
chain: NEDLTKAGEKVVETQRTASEAARTSGDPAVAAEMNAIANAAIKALQAGVATGDYKTALETTEKLLKEAKAKLKEVK
B7: design_618_d4ffd631-0ea2-432e-ba0f-bd3d6297b2a0_110_dldesign_0_cycle1_af2pred (protein)
chain: AGAAAAEEIRALVDKAIADPATAPEYTARAAEIARAADPRLAGVGQAILAAAERLAAGSPEEAARHAAQMRELTDVVVATLLG
B8: design_617_b3fadc1d-0db4-4da8-8433-818493aa2ab2_2366_dldesign_0_cycle1_af2pred (protein)
chain: GLEKALKELKKVAEATAAAATAADPAMKPTADLLKKAAERAAAGDAETALANLNTILVLADSIAAVDPAAAKKLKEAAEKAIKIAR
B9: design_618_d4ffd631-0ea2-432e-ba0f-bd3d6297b2a0_800_dldesign_0_cycle1_af2pred (protein)
chain: MSEAAKEVAELAEYVSKQAKEAGNEEAAKLAKEGAELAKEGAKDPSTAGEKIAEALKLYIQASQQLVAYQQA
B10: design_618_d4ffd631-0ea2-432e-ba0f-bd3d6297b2a0_93_dldesign_0_cycle1_af2pred (protein)
chain: MEEVKALIARAAELLAAAAADPSTAGEKVTEAIRLLAEAAALDPSIAPLANEAMALATRGLVTGPEGLAAAEEATKAVLEAV
B11: design_618_d4ffd631-0ea2-432e-ba0f-bd3d6297b2a0_931_dldesign_0_cycle1_af2pred (protein)
chain: AAAAEAALARAVAVLGRAFQQAVASPDLAEADALLDAGLAEALAITAADPEAAAAVRRLAAQMRAKVRELVS
B12: design_617_b3fadc1d-0db4-4da8-8433-818493aa2ab2_2360_dldesign_0_cycle1_af2pred (protein)
chain: AAAQAQAQQIVDQTRAAVEEARAMAEDGATAAAAAERAAAVARQASAAIPQALAASPQIAGQLAQVALDATRVEAEARRNAA
B13: design_617_b3fadc1d-0db4-4da8-8433-818493aa2ab2_1885_dldesign_0_cycle1_af2pred (protein)
chain: AEAAKKGEEAVKKAEEAKKKAEAAAAKLPASVADPVKAAADALVASAKAHAEAGNTESAEATAEVLAGMAEGTKARADALAA
B14: design_617_b3fadc1d-0db4-4da8-8433-818493aa2ab2_1993_dldesign_0_cycle1_af2pred (protein)
chain: PSVEEIGQALLDNLKKTLEEAVKASLEEAKGYAAQAAALYIGAHGASPEYGKQAEEIVKKAIKELEKKDPEKAKILKEAIEKAEALL
B15: design_617_b3fadc1d-0db4-4da8-8433-818493aa2ab2_1686_dldesign_0_cycle1_af2pred (protein)
chain: MEEYLEEAKRFAESVIELSKLLLEGAPYNPALSAASLAALRKQAKARAEEAAKIDPEAAEALEKAAKTAEEAEKKAKALAA
B16: design_618_d4ffd631-0ea2-432e-ba0f-bd3d6297b2a0_729_dldesign_0_cycle1_af2pred (protein)
chain: AKEEVVEQAKQVAEAALALAKQVSPEWEKKAKEALELVEKAKEGNLEEAQKVAGEVMRIAAEVLAAYTAKQA
B17: design_618_d4ffd631-0ea2-432e-ba0f-bd3d6297b2a0_941_dldesign_0_cycle1_af2pred (protein)
chain: SEEVKKALEEVEKLLDEAIKAAKAGDIGTAAVLLAKAAAIADKAHPEAGAVIRQGLAEAIAAAADPEKAAKVIEEAREKVKKILEA
B18: design_617_b3fadc1d-0db4-4da8-8433-818493aa2ab2_2387_dldesign_0_cycle1_af2pred (protein)
chain: AAAAEGELLGKLIELARRASKLDPETANLILSGLGLYGVDPEAGVKKLLEAAELAKKAGHEELAKEIKELAEKLAAVSAA
B19: design_618_d4ffd631-0ea2-432e-ba0f-bd3d6297b2a0_1320_dldesign_0_cycle1_af2pred (protein)
chain: AAAEAAAAAVRAATAAGVARVEALAAAAGDAEVAALARAEAARIREVGAVLEEIARATGPFGGEVGLKSVATVTANAEARIAEAA
B20: design_618_d4ffd631-0ea2-432e-ba0f-bd3d6297b2a0_170_dldesign_0_cycle1_af2pred (protein)
chain: AAAAAAADAEAAALAKGFVEEAKKKIEALLKAGAPEEELLAEASRVAAKAIRTFAALGWNGSHAVAAVKAITEEAKKAIEKLRA
B21: design_617_b3fadc1d-0db4-4da8-8433-818493aa2ab2_2347_dldesign_0_cycle1_af2pred (protein)
chain: AAAEQAAREALQGRALEKMKEYVDKLVALAKETGSEAALEAAQQVASLFTQAIIAAQQDLAAGRAALAQGEALAKAAIAALE
B22: design_618_d4ffd631-0ea2-432e-ba0f-bd3d6297b2a0_1565_dldesign_0_cycle1_af2pred (protein)
chain: MEEELKKIEEVKELGKKIGEELAKKILEYAKENASLPIEEILRKMVEMTREAVEKIYKLIPSELAEIGARIVWGAGSQAMIQGVRLIG
B23: design_618_d4ffd631-0ea2-432e-ba0f-bd3d6297b2a0_1447_dldesign_0_cycle1_af2pred (protein)
chain: MQGHIDRLNRGAEAALAAAESGEITEEQARIIRNGAMIAYDAAEAYEKTTRAAELLQTTPEGREEGGKILRELAEKMLARAKELL
B24: design_618_d4ffd631-0ea2-432e-ba0f-bd3d6297b2a0_1274_dldesign_0_cycle1_af2pred (protein)
chain: MSPEEAKAQAEELAKQAKENKAKALATVADPAKAGEHIVQIAKNAAALQRIAAEVPEVAAYAKAKAREASKYLAEASTAAAAA
B25: design_618_d4ffd631-0ea2-432e-ba0f-bd3d6297b2a0_955_dldesign_0_cycle1_af2pred (protein)
chain: AAASEIMAKFAAGVAKNVAAVLKEDPEKGIEVGKKLAEIILAADPQAGAKLAQAFAEYVKKYAPLIPADKKAAAEAYFNALAEKGA
B26: design_618_d4ffd631-0ea2-432e-ba0f-bd3d6297b2a0_687_dldesign_0_cycle1_af2pred (protein)
chain: AAAQQLAVQSATAFARQAIAAAQAALELAKADPSAKEEIERLLNQARASLQNALLVGQSSPEAAAIAQEAQATVEKLAAETAKAAAA
B27: design_618_d4ffd631-0ea2-432e-ba0f-bd3d6297b2a0_1130_dldesign_0_cycle1_af2pred (protein)
chain: AEAVAKAALTSAKNLAEMAIRLAESGEKLEEAKKALEVAKAMAEQAEKLNPKYGKEAKAAVEKAEKKLKEAE
B28: design_618_d4ffd631-0ea2-432e-ba0f-bd3d6297b2a0_220_dldesign_0_cycle1_af2pred (protein)
chain: DKEEAVKLAEEGAEVALKLADKRVGAVTAAAFRGLARSIRAAEDPEDIAKIAEVAKGMKAWAEAQLKATA
B29: design_618_d4ffd631-0ea2-432e-ba0f-bd3d6297b2a0_472_dldesign_0_cycle1_af2pred (protein)
chain: MNEAQRIAAARGAARVAAAAAEKDPALGKAILAGAAATFADSPAALKALAATAREEAEKASPEAGAALKAAAAEVEAAAA
B30: design_617_b3fadc1d-0db4-4da8-8433-818493aa2ab2_2043_dldesign_0_cycle1_af2pred (protein)
chain: DLVEKYREEALAEAEKLVKEGVSPEEAAEILMEKAREYFAQAAKASPEVAVKLIAKAEGYALAAKEIRERL
B31: design_617_b3fadc1d-0db4-4da8-8433-818493aa2ab2_2293_dldesign_0_cycle1_af2pred (protein)
chain: AEEALKLLKEAKKKAEEALKLAEKGGDPEEIKALVNEALSLATKGSAQAVKHPEIAPLGNAVLGYAVDVAERVEELLKERE
B32: design_618_d4ffd631-0ea2-432e-ba0f-bd3d6297b2a0_442_dldesign_0_cycle1_af2pred (protein)
chain: AAATRATADAALAELERVGEVAVTVAKSALEAGFSKETALKIGTSLVENVVTGATAAVADDPAAQARIRAAGERIKEEIRKAL
B33: design_618_d4ffd631-0ea2-432e-ba0f-bd3d6297b2a0_776_dldesign_0_cycle1_af2pred (protein)
chain: GAEEELKKAEEMGEIAESIAKQAAKASGSKEAKELLKKAKELVKKAKENAKDKEKIKELLKELSRLAGQAAKQLIAALK
B34: design_618_d4ffd631-0ea2-432e-ba0f-bd3d6297b2a0_848_dldesign_0_cycle1_af2pred (protein)
chain: MERAISLGKAAAVAGIAGSTAALKNIVKTIAKLSPEEAKKAAEVAAKEIIKAPNAKEMLKAAADAAKEVGTESGKAAAEVFEKAAKKA
B35: design_617_b3fadc1d-0db4-4da8-8433-818493aa2ab2_1728_dldesign_0_cycle1_af2pred (protein)
chain: GAALAARHGAAAARGALQGTVEEAAAQLANGLKIAAQLAPADGAAYRAAVLAVIAQASPERAAAILALAG
B36: design_617_b3fadc1d-0db4-4da8-8433-818493aa2ab2_1940_dldesign_0_cycle1_af2pred (protein)
chain: MEEYRARAEELLEKAKKAAEGENGVGDVGELAVEMAKLAAEAEKASPEAGAYARAALVEISQLAIEAAKRKAA
B37: design_617_b3fadc1d-0db4-4da8-8433-818493aa2ab2_1817_dldesign_0_cycle1_af2pred (protein)
chain: AEEERMRAAIREIAAAAAAEVEAWAKAHPAADQAEWFAALQAAGEKAAEAMAAIDPRYAPEARALAMALGAGAVQRVKA
B38: design_618_d4ffd631-0ea2-432e-ba0f-bd3d6297b2a0_318_dldesign_0_cycle1_af2pred (protein)
chain: MEKKEELKKKAEEAIKKLKKLKEEGASPEEINKALAEAVELAKEAAEAGDSETANRLLSEAGRLSIEALKNHAA

Target: CD276, Q5ZPR3
Sequence (Q5ZPR3 whole entry): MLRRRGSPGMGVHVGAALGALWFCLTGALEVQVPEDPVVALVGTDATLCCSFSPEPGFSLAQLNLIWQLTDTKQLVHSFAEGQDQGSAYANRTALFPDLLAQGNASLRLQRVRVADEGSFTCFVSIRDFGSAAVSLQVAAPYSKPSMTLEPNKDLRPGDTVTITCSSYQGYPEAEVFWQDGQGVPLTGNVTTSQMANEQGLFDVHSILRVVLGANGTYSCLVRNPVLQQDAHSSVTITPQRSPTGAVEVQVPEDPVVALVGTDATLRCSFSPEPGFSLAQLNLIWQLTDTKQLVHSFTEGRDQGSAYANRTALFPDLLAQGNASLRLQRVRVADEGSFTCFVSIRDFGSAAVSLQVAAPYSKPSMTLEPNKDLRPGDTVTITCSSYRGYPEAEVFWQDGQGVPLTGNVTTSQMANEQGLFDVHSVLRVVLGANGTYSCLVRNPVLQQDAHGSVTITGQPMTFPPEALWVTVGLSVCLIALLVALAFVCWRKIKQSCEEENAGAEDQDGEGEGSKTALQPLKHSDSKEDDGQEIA

Row | Binder | binding in a display sort
1 | B1 | not found
2 | B2 | not found
3 | B3 | not found
4 | B4 | not found
5 | B5 | not found
6 | B6 | not found
7 | B7 | not found
8 | B8 | not found
9 | B9 | not found
10 | B10 | not found
11 | B11 | not found
12 | B12 | not found
13 | B13 | not found
14 | B14 | not found
15 | B15 | not found
16 | B16 | not found
17 | B17 | not found
18 | B18 | not found
19 | B19 | not found

Row | Binder | binding in a display sort
20 | B20 | not found
21 | B21 | not found
22 | B22 | not found
23 | B23 | not found
24 | B24 | not found
25 | B25 | not found
26 | B26 | not found
27 | B27 | not found
28 | B28 | not found
29 | B29 | not found
30 | B30 | not found
31 | B31 | not found
32 | B32 | not found
33 | B33 | not found
34 | B34 | not found
35 | B35 | not found
36 | B36 | not found
37 | B37 | not found
38 | B38 | not found
